The record followed here is PubChem BioAssay (NCATS).

Results filed as inconclusive are left out. Entries that show only a call come without a potency. Calls of active or inactive are those of the source. Calls follow the shape of the dose curve; as a rule, active = well fitted inhibition curve with a large enough effect; inconclusive = small, poorly fitted or top-dose-only effect; inactive = flat fitted curve, though single readings scatter.
Potency is read from the fitted curve at half-maximal effect.

The assay in a line: qHTS for differential inhibitors of proliferation of Plasmodium falciparum line Dd2 (AID 1882). Also: nearly all actives have a fitted effect of over 65% in size. The conditions noted are these: Potency: Plasmodium falciparum Dd2 proliferation inhibition; series mostly up to 28.7 µM. An excerpt:
NIH Molecular Libraries Probe Production Network [MLPCN]
NIH National Institute of Allergy and Infectious Diseases [NIAID]
NIH Chemical Genomics Center [NCGC]
Assay Provider: Xinzhuan Su, NIAID
Plasmodium falciparum is a virulent malarial parasite that kills 1-2 million people worldwide each year. Transmitted by mosquitoes, the sporozoite form of the parasite enters the blood stream to infect hepatocytes, where they become merozoites that infect red blood cells (erythrocytes). Within erythrocytes, merozoites begin a […] cycle of growth and division, after which the parasite is released to infect new red blood cells. Gametocytes, which form within erythrocytes as well, circulate in the bloodstream and are ingested by the mosquito, thereby completing the life cycle. To profile malarial isolates for differential chemical responses and to identify inhibitors of malarial growth, an assay that measures P. falciparum growth and replication within erythrocytes was employed. This assay uses a DNA binding fluorescent dye (SYBR Green) to detect parasite DNA following cell lysis. Because mature erythrocytes lack DNA, only Plasmodium-derived DNA is detected. The P. falciparum line Dd2, derived from a malarial isolate from […], was used.
NCGC Assay Protocol Summary:
The SYBR Green viability assay was adapted from a method described previously (Plouffe et al., 2008). For screening 3 ul culture medium was dispensed into 1536 well black clear bottom plates (Aurora Biotechnologies) using a Multidrop Combi (Thermo Fisher Scientific Inc.), 23 nL compounds in DMSO were added by a pin tool (Kalypsys), and 5 ul of erythrocytes infected with P. falciparum line Dd2 (0.3% parasitemia, 2.5% hematocrit final concentration) were added. The plates were incubated at 37 C in a humidified incubator in 5% CO2 for 72 h, and 2 ul lysis buffer (20 mM Tris HCl, 10 mM EDTA, […]% saponin, 1.6% triton X, 10X SYBR Green I supplied as 10,000X […] by Invitrogen) was added to each well. The plates were mixed for 25 sec with gentle shaking and incubated overnight at room temperature in the dark. The following morning, fluorescence intensity at 485(14) nm excitation and 535(25) nm emission wavelengths was measured on an EnVision (Perkin Elmer) plate reader. Plate reads were normalized relative to the control inhibitor (0.29 uM artemisinin) and vehicle (DMSO) wells present on each plate and then corrected by an algorithm using vehicle-only control plates at the beginning and end of the compound plate stack.
Plouffe D, Brinker A, McNamara C, Henson K, Kato N, Kuhen K, Nagle A, Adrian F, Matzen JT, Anderson P, Nam TG, Gray NS, Chatterjee A, Janes J, Yan SF, Trager R, Caldwell JS, Schultz PG, Zhou Y, Winzeler EA. […] Proc Natl Acad Sci U S A. 2008, 105(26), pp 9059-64.
A general note: Quantitative high-throughput screening tests each substance at several concentrations.
`CN1C[C@H](CNC(=O)OCc2ccccc2)C[C@@H]2c3cccc4c3c(cn4C)C[C@H]21`: the Potency is 10 µM (active).

For the compound `CC(CCc1ccccc1)NC(C)C(O)c1ccc(O)cc1` (stereo unspecified), the Potency was 5.01 µM (active).

In the case of `NCC(CC(=O)O)c1ccc(Cl)cc1` (stereo unspecified), the Potency result is “inactive”.

Take `O=c1[nH]c2ccccc2n1C1CCN(CCCC(c2ccc(F)cc2)c2ccc(F)cc2)CC1`: the Potency is 10 µM (active).

As for `COC[C@H]1OC(=O)c2coc3c2[C@@]1(C)C1=C(C3=O)C2CCC(=O)[C@@]2(C)C[C@H]1OC(C)=O` (stereo partly specified), the Potency is 11.2 µM (active).

For `CCCC(C)(COC(N)=O)COC(=O)NC(C)C` (stereo unspecified), the Potency entry is “inactive”.

For `CCC1(C2=NCCN2)Cc2ccccc2O1` (stereo unspecified), the Potency is 8.91 µM (active).

On to `CCCN1CCC[C@@H]2Cc3nc(N)ncc3C[C@H]21`, for which the Potency entry was “inactive”.

On to `Nc1ccncc1`, for which the Potency result is “inactive”.

In the case of `OCCN1CCN(CCCN2c3ccccc3Sc3ccc(C(F)(F)F)cc32)CC1`, the Potency was 10 µM (active).

Take `O=c1[nH]c2ccccc2n1CCCN1CCC(n2c(=O)[nH]c3cc(Cl)ccc32)CC1`: the Potency was 8.91 µM (active).

For `Cc1ccc(S(=O)(=O)N[C@@H](CCCCN)C(=O)CCl)cc1`, the Potency result is “inactive”.

With `CC(=O)[C@H]1CC[C@H]2[C@@H]3CC[C@H]4C[C@H](O)CC[C@]4(C)[C@H]3C(=O)C[C@]12C`, the Potency entry was “inactive”.

As to `O=C1NCN(c2ccccc2)C12CCN(CC1COc3ccccc3O1)CC2` (stereo unspecified), the Potency result is “inactive”.

In the case of `Fc1ccc(C(OCCN2CCN(CCCc3ccccc3)CC2)c2ccc(F)cc2)cc1`, the Potency is 7.94 µM (active).

Consider `C=C(C)[C@H]1Cc2c(ccc3c2O[C@@H]2COc4cc(OC)c(OC)cc4[C@@H]2C3=O)O1`, for which the Potency entry is “inactive”.

On to `NCC1(CC(=O)O)CCCCC1`, for which the Potency entry is “inactive”.

In the case of `NN=C(N)N`, the Potency result is “inactive”.

With `Cc1ncc(CNC(=O)N(CCCl)N=O)c(N)n1`, the Potency entry was “inactive”.

In the case of `COc1ccc(Cc2nccc3cc(OC)c(OC)cc23)cc1OC`, the Potency entry was “inactive”.

For `CNCC(O)c1ccc(O)cc1` (stereo unspecified), the Potency result is “inactive”.

For the compound `COc1ccccc1N1CCNCC1`, the Potency result was “inactive”.

On to `CC[N+](CC)(CC)CC`, for which the Potency entry was “inactive”.

Regarding `O=c1c(O)c(-c2ccc(O)c(O)c2)oc2cc(O)cc(O)c12`, the Potency is 8.91 µM (active).

Regarding `NCC(O)c1ccc(O)cc1` (stereo unspecified), the Potency entry was “inactive”.

Consider `N#CC(C#N)=Cc1ccc(O)c(O)c1`, for which the Potency entry is “inactive”.
